# Laboratory results reported in PubChem BioAssay AID1347417 (National Center for Advancing Translational Sciences (NCATS), 2020).
# About 5,300 (4.4%) of roughly 120,000 compounds were called active. Another 22% or so got no clear call; they are omitted. Only a selection was taken, and actives are over-represented in it overall. A number with no mark means an inactive call. The call rests on the fitted dose curve; in most records, active means well fitted inhibition curve with a large enough effect; inconclusive means small, poorly fitted or top-dose-only effect; inactive means no such curve, though single readings can be large or run the other way.
# Experiment: qHTS Primary assay for Inhibitors of Plasmodium falciparum Dd2 growth in vitro; further: nearly all actives have a fitted effect of over 65% in size;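 on activity, negative = inhibition: plate controls were DMSO vehicle for no effect and reference drug for full effect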
# Details: P. falciparum Dd2 growth, SYBR Green, 72 h; series mostly up to 28.9 µM; activity, negative = inhibition: at the top concentration
# Description: Malaria, a parasitic disease spread to humans through the bite of a Plasmodium infected Anopheles mosquito, continues to be a global health burden affecting millions of people, with an estimated 228 million cases and 405,000 deaths in 2018. Concerns about safety and limitations of current antimalarial treatments strongly emphasize the need to develop new therapeutic options. The scarce number of chemotypes and validated drug targets with efficacy against the liver stage, have hindered development of new antimalarials. To address this, a chemoprophylactic drug discovery effort was conducted through a combined phenotypic high-throughput asexual blood stage and liver stage screen, providing a robust foundation to identify liver-stage active lead chemotypes. Compounds were initially screened against Plasmodium falciparum Dd2 strain parasites using a in vitro SYBRGreen-1 based 72 hr proliferation assay to identify novel chemotypes to advance to liver stage assays. NIH/NCATS Early Translation Branch Assay Submitter (PI): Anton Simeonov Ph.D.
# Malaria-vivax Assay Protocol: PROTOCOL TABLE (as described by Inglese et al., 2007) SEQUENCE No. (e.g., 1, 2, 3, etc.); […] (e.g., Cells, Incubation, Reagent, etc.); VALUE; DESCRIPTION SEQUENCE, Parameter, Description 1; Reagent; 3 uL complete malaria growth medium, 1536 TC treated Black clear bottom plate 2; Controls; 23 nL positive control artesunate (300 nM final) to column 1; Neutral control DMSO to columns 2-4 3; Compound; 23 nL of compounds in dose response concentration (29 uM to 0.5 nM final) 4; Reagent; 5 uL malaria infected red blood cells (2.5% hematocrit final, 0.3% parasitemia 5; Time; 72 hours at 37C (5% O2, 5% CO2, 90% N2; 95% Rh) 6; Reagent; 2 uL lysis buffer/SYBRGreen-1, 25 sec shake immediately following dispense 7; Time; ~16 hours at 37C (5% O2, 5% CO2, 90% N2; 95% Rh) 8; Detector; EnVision (PerkinElmer) bottom read at 485/14nm excitation and 535/25 nm emission NOTES (numbers refer to sequence above): 1; Complete Malaria Growth Media: 1X RPMI-1640 w/L-glutamine, 5.5g/L Albumax II, 367 uM Hypoxanthine, 25 mM HEPES, 0.25% Sodium Bicarbonate, 35 uM Gentamicin sulfate 2; Controls were added using the Kalypsis Pintool (Wako USA) equipped with 1536 pinhead 3; Compounds were added in a 7-point, titration with a high final concentration of 29 uM by Pintool from seven inter-plate titrations of library plates and two DMSO control plates at the beginning and end (see Yasgar et al., 2008). 4; Red blood cells infected with Plasmodium falciparum Dd2 parasites were used. 6; Lysis buffer: 20 mM Tris-HCl, 10 mM EDTA, 0.16% Saponin, 1.6% Triton-X, 10X SYBR Green. REFERENCE: Inglese J, Shamu CE, Guy RK. 2007. Reporting data from high-throughput screening of small-molecule libraries. Nat Chem Biol. doi:10.1038/nchembio0807-438 Yasgar A, Shinn P, Jadhav A, Auld D, Michael S, Zheng W, Austin CP, Inglese J, Simeonov A. 2008. Compound Management for Quantitative High-Throughput Screening. J Lab Autom 13:79-89. doi:10.1016/j.jala.2007.12.004
# Potency means the concentration at half of the fitted maximal effect.
SMILES,"activity, negative = inhibition",Potency,outcome
c1ccc2c(c1)CCN2C1CN(Cc2cccc3ccccc23)C1,-22%,,
COc1cccc(C(=O)N2C(C(=O)NC(C)C)COC23CCN(C(=O)c2cccc(F)c2)CC3)c1 (stereo not drawn),,,inactive
COC(=O)c1ccc(NC(=O)c2cc(S(=O)(=O)N3CCC(C)CC3)cn2C)cc1,13.3%,,
CN(CCCn1cccn1)C(=O)C1CCN(C(=O)C2CCCC2)CC1,-0.759%,,
CC(=O)N1Cc2ccccc2CC2(CCCN(Cc3ccncc3)C2)C1 (stereo not drawn),-19.2%,,
CCNS(=O)(=O)c1cc(-c2nnc(Nc3cccc(C(F)(F)F)c3)c3ccccc23)ccc1C,-7.56%,,
C=CCN(C)C[C@H]1CN2CC[C@H]1C[C@@H]2CNC(=O)Nc1cccc(SC)c1,-1.33% [at 44.1 µM],,
COc1ccc(NC(=O)O[C@@H]2CO[C@H]3[C@@H]2OC[C@@H]3NC(=O)C2CCCCC2)cc1,-19.6% [at 44.1 µM],,
COc1ccc(Cl)cc1C(=O)N1CCN(c2cc(C(F)(F)F)nc(C)n2)CC1,-20.6%,,
C=C(C)COc1ccccc1C(=O)NC(C(=O)O)c1c(C)n[nH]c1C (stereo not drawn),,,inactive
COC(=O)c1ccc(NC(=O)c2cnn(-c3ccc(Cl)cc3)c2C2CCN(C(=O)OC(C)(C)C)CC2)cc1,,7.94 µM (active),
Cc1ccc(S(=O)(=O)NC[C@H]2C[C@@H]3CCN2C[C@@H]3CN2CCN(c3ncccn3)CC2)cc1,-25.5%,,
COc1ccc(C(=O)N2CCOC3(CCN(C(=O)c4c(C)noc4C)CC3)C2)cc1,38.2%,,
CC(C)C[C@@H]1N[C@H](C(=O)NC(C)C)Cc2c[nH]c3cccc1c23,-0.792% [at 44.1 µM],,
O=C(C1CCCC1)N1CCCC(c2noc(COc3ccccc3)n2)C1 (stereo not drawn),,8.91 µM (active),
Cc1nc(-c2ccccc2)cc([C@H]2CN3CC[C@H]2C[C@@H]3CNC2CCN(C)CC2)n1,-10.6% [at 44.1 µM],,
CC(C)c1ccc(NC(=O)Cn2c3ncccc3c(=O)n2-c2ccccc2)cc1,2.68%,,
O=C(c1ccc(Cl)cc1)N1CCn2c(nn(-c3ccncc3)c2=O)C1,15%,,
COCCn1nnnc1C1CC2(CCOCC2)C(=O)N1Cc1ccc(SC)cc1 (stereo not drawn),25.7%,,
CCOC(=O)c1c(C)[nH]c(CCC(=O)Nc2ccc(OC)c(OC)c2)c1C,-10.2%,,
COc1ccc(-c2nc(C3CC3)nc3c2CCN([S+](=O)([O-])c2ccccc2)CC3)cc1,,7.94 µM (active),

SMILES,"activity, negative = inhibition",Potency,outcome
Cc1nn(-c2cccc(Br)c2)c(C)c1[C@@H]1C=C[C@@H](NC(=O)CC2(CC(=O)O)CCCC2)C1,,,inactive
COc1cc2c(cc1OCc1ccncc1)NC(=O)C21CCN(c2ncccn2)CC1,,,inactive [at 44.1 µM]
COC[C@@H]1CN(C(=O)COc2cccc(C)c2)C[C@H]1c1nc(C)no1,-10.3%,,
O=C1c2cc(N3CCOCC3)nc(-c3cccnc3)c2CN1C1COC1,2.02% [at 44.1 µM],,
Cc1ccc(N(CC(=O)NCC(C)c2ccccc2)S(=O)(=O)N(C)C)cc1 (stereo not drawn),24.7%,,
Cc1ccc(C(=O)N2CCC(CCC(=O)N3CCc4ccccc4C3)CC2)cc1,,,inactive
O=C(NCCc1noc(C2CC2)n1)c1ccc2c(c1)OCO2,19.1%,,
O=C1[C@@H]2C[C@@H](O)CN2C2(CN(Cc3ccc(OC(F)(F)F)cc3)C2)C(=O)N1Cc1ccccc1Cl,-3.76%,,
COc1ccc(-n2nc(C)c([C@H]3C=C[C@@H](OC(=O)Nc4cccc(F)c4)C3)c2C)cc1,,10 µM (active),
Cc1nc2c(c(-c3ccc(O)cc3)n1)CN(C(=O)c1ccccc1C)CCC2,-25%,,
Cn1c(C(=O)Nc2cccc(C(F)(F)F)c2)cc2c(=O)n3ccccc3nc21,-9.41%,,
COc1ccccc1-c1cc(-c2cn[nH]c2)c2cncn2c1,,12.6 µM (active),
COc1ccc(-c2cc(-c3cnc4[nH]ccc4c3)cn3cncc23)cn1,,4.47 µM (active),
CN(C)C[C@@H]1CN(S(C)(=O)=O)C[C@H]1NC(=O)c1ccc2ncccc2c1,4.36%,,
Cc1ccc(C(=O)NC[C@H]2C[C@@H]3CCN2C[C@@H]3c2cc(-c3ccco3)nc(C)n2)cc1,,3.55 µM (active),
CCN1CCN(CCCNC(=O)c2ccc3c(c2)sc2nc(-c4ccc(OC)cc4)cn23)CC1,,3.16 µM (active),
COc1ccc(N2CCC(NC(=O)c3ccc4[nH]ccc4c3)C2=O)cc1 (stereo not drawn),-7.21%,,
CC1=Nc2cc(C(=O)NCc3ccc(C)cc3)ccc2Sc2ccc(Cl)cc21,-2.44%,,
COc1ccc(-c2cc([C@H]3CN4CC[C@H]3C[C@@H]4CNC(=O)c3ccccc3)n(C)n2)cc1OC,,11.2 µM (active),
Cc1nc(CCNC(=O)C2CCCN(c3nc(-c4ccccc4)nc4c3CCC4)C2)n[nH]1 (stereo not drawn),-18.7%,,
COC(=O)c1c(NC(=O)c2ccccc2)c2cc(NC(C)C)cnc2n1CC1CCCO1 (stereo not drawn),4.39%,,

SMILES,"activity, negative = inhibition",Potency,outcome
Cn1cc(CN2CCN(Cc3ccccc3)CC2)ccc1=O,,,inactive
COc1ccc(C(=O)N2c3ccccc3CC2c2nc(C(C)C)no2)c(OC)c1 (stereo not drawn),4.25% [at 5.79 µM],,
CCNC(=O)N1CCCC1c1noc(CCC(=O)NCCc2nc3ccccc3[nH]2)n1 (stereo not drawn),,,inactive; activator; fitted 3.9811 uM
COc1cccc(C(=O)N2CCCN(C(=O)C3CC3)c3ccccc32)c1OC,0.674%,,
O=C(NC1CCCN(c2cc(-c3ccc(Cl)cc3)[nH]n2)C1)c1ccncc1 (stereo not drawn),-9.77%,,
COc1ccc(/C=C/c2nc(C#N)c(NCc3ccc(F)cc3)o2)cc1OC,,,inactive; activator; fitted 1.9953 uM
Cc1ccc(C)c(N2CCN(CCCNC(=O)Nc3ccc(Cl)cc3)CC2)c1,,10 µM (active),
COc1ccccc1-n1cc(C(=O)N2CCc3c(Cl)cccc3C2)cn1,-17.5%,,
COc1ccc(Cl)cc1S(=O)(=O)N1CCCC(CNC(=O)c2ccco2)C1 (stereo not drawn),-19.5%,,
CCOC(=O)c1ccc(NC(=O)c2c(NCc3cccs3)sc3c2CCCC3)cc1,,10 µM (active),
CCCn1c2ccccc2c2cnn(CC(=O)NCCCOC(C)C)c(=O)c21,,,inactive
CC(C)=CCC1(CO)CCCN(Cc2ccccc2OCCO)C1 (stereo not drawn),,12.6 µM (active),
CCN(CC)CCNC(=O)Cn1ncc2c3ccccc3n(Cc3ccccc3C)c2c1=O,,10 µM (active),
CN1CC2(CCN(C(=O)c3cccn3C)CC2)CC1C(=O)N1CCOCC1 (stereo not drawn),2.81%,,
Cc1ccc(NC(=O)c2cnc(-c3ccccc3)nc2-c2ccncc2)cc1C,-4.94%,,
CCc1ccc(Sc2cc(C(=O)NCCCOC(C)C)c3ccccc3n2)cc1,-12.5%,,
O=C(NC1CCNC1)C1CCN(c2nc(-c3ccccc3)nc3c2CCC3)CC1 (stereo not drawn),,7.08 µM (active),
O=C(NCc1ccccc1)[C@H]1CN2CCC1C[C@@H]2Cn1cc(-c2ccc(F)cc2)nn1 (stereo partly drawn),-7.01% [at 44.1 µM],,
COc1ccccc1-c1cc([C@H]2CN3CC[C@H]2C[C@@H]3CNCc2cccc(C#N)c2)n(C)n1,,,inactive [at 44.1 µM]
COCCOCC(=O)N1CCCC(c2nc(-c3ccccc3)no2)CCNC(=O)CC1 (stereo not drawn),24.6%,,
COc1ccc(N2CCN(C(=O)COc3ccc(NC(C)=O)cn3)CC2)cc1,-22.7%,,
